Records with an inconclusive call do not appear. Values without a mark were called inactive. Calls of active or inactive are those of the source. The call rests on the fitted dose curve; in most records, active means well fitted cell-killing curve with a large enough effect; inconclusive means small, poorly fitted or top-dose-only effect, or effect the other way; inactive means no such curve, though single readings can be large or run the other way.
Tests used:
[1] = Quantitative High-Throughput drug screen in 47 multiple myeloma cell lines against the NCATS MIPE library collection: LP1_DSMZ cell viability assay (AID 1918982); further: nearly all actives have a fitted effect of over 35% in size
Outline: (§1)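 ATP-based CellTiter-Glo luminescence after 48 h drug exposure (37 °C, 5% CO2) of 500 myeloma cells per well. DMSO-only wells set 100% viability, media-only wells 0%; MIPE 4.0 library added by pin tool.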

[2] = Quantitative High-Throughput drug screen in 47 multiple myeloma cell lines against the NCATS MIPE library collection: KMS28PE_JCRB cell viability assay (AID 1918983); further: nearly all actives have a fitted effect of over 35% in size
Outline: as §1

[3] = Quantitative High-Throughput drug screen in 47 multiple myeloma cell lines against the NCATS MIPE library collection: L363_DSMZ cell viability assay (AID 1918984); conditions: L363 myeloma viability, CellTiter-Glo ATP luminescence, 48 h; viability (% of control): at 45.8 µM (top of the series); further: nearly all actives have a fitted effect of over 40% in size
Outline: as §1

[4] = Quantitative High-Throughput drug screen in 47 multiple myeloma cell lines against the NCATS MIPE library collection: KMS34_JCRB cell viability assay (AID 1918985); further: nearly all actives have a fitted effect of over 40% in size
Outline: as §1

[5] = Quantitative High-Throughput drug screen in 47 multiple myeloma cell lines against the NCATS MIPE library collection: OCIMY7_PLB cell viability assay (AID 1918987); conditions: OCI-MY7 myeloma viability, CellTiter-Glo ATP, 48 h; viability (% of DMSO): at 45.8 µM (top of the series); further: nearly all actives have a fitted effect of over 65% in size
Outline: as §1

[6] = Quantitative High-Throughput drug screen in 47 multiple myeloma cell lines against the NCATS MIPE library collection: OCIMY5_PLB cell viability assay (AID 1918988); further: nearly all actives have a fitted effect of over 65% in size
Outline: as §1

[7] = Quantitative High-Throughput drug screen in 47 multiple myeloma cell lines against the NCATS MIPE library collection: OPM1_PLB cell viability assay (AID 1918989); further: nearly all actives have a fitted effect of over 40% in size
Outline: as §1

[8] = Quantitative High-Throughput drug screen in 47 multiple myeloma cell lines against the NCATS MIPE library collection: SKMM1_PLB cell viability assay (AID 1919863); conditions: SKMM1 myeloma viability, CellTiter-Glo ATP, 48 h; viability: stronger effect = lower value; further: nearly all actives have a fitted effect of over 35% in size
Outline: as §1

[9] = Quantitative High-Throughput drug screen in 47 multiple myeloma cell lines against the NCATS MIPE library collection: U266_ATCC cell viability assay (AID 1919864); further: nearly all actives have a fitted effect of over 35% in size
Outline: as §1

[10] = Quantitative High-Throughput drug screen in 47 multiple myeloma cell lines against the NCATS MIPE library collection: XG6_PLB cell viability assay (AID 1919865); further: nearly all actives have a fitted effect of over 40% in size
Outline: as §1

[11] = Quantitative High-Throughput drug screen in 47 multiple myeloma cell lines against the NCATS MIPE library collection: XG1_PLB cell viability assay (AID 1919866); further: nearly all actives have a fitted effect of over 35% in size
Outline: as §1

[12] = Quantitative High-Throughput drug screen in 47 multiple myeloma cell lines against the NCATS MIPE library collection: VP6_DJ cell viability assay (AID 1919867); further: nearly all actives have a fitted effect of over 40% in size
Outline: as §1

[13] = Quantitative High-Throughput drug screen in 47 multiple myeloma cell lines against the NCATS MIPE library collection: UTMC2_PLB cell viability assay (AID 1919868); conditions: CellTiter-Glo ATP luminescence, 48 h; viability (% of DMSO control): at 45.8 µM (top of the series); further: nearly all actives have a fitted effect of over 55% in size
Outline: as §1

[14] = Quantitative High-Throughput drug screen in 47 multiple myeloma cell lines against the NCATS MIPE library collection: PE2_PLB cell viability assay (AID 1919869); further: nearly all actives have a fitted effect of over 35% in size
Outline: as §1

[15] = Quantitative High-Throughput drug screen in 47 multiple myeloma cell lines against the NCATS MIPE library collection: PCM6_Riken cell viability assay (AID 1919870); further: nearly all actives have a fitted effect of over 30% in size
Outline: as §1

[16] = Quantitative High-Throughput drug screen in 47 multiple myeloma cell lines against the NCATS MIPE library collection: RPMI8226_ATCC cell viability assay (AID 1919871); further: nearly all actives have a fitted effect of over 30% in size
Outline: as §1

[17] = Quantitative High-Throughput drug screen in 47 multiple myeloma cell lines against the NCATS MIPE library collection: OPM2_DSMZ cell viability assay (AID 1919872); further: nearly all actives have a fitted effect of over 30% in size
Outline: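 Relative luminescence from CellTiter-Glo served as the viability signal, referenced to DMSO-treated (100%) and cell-free medium (0%) controls. Treatment lasted 48 hours at 37C with 500 cells per well.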

[18] = Quantitative High-Throughput drug screen in 47 multiple myeloma cell lines against the NCATS MIPE library collection: KMS28BM_JCRB cell viability assay (AID 1919874); further: nearly all actives have a fitted effect of over 35% in size
Outline: as §1

[19] = Quantitative High-Throughput drug screen in 47 multiple myeloma cell lines against the NCATS MIPE library collection: KMS11_JCRBsus cell viability assay (AID 1919873); further: nearly all actives have a fitted effect of over 50% in size
Outline: as §1
Potency means the concentration at half of the fitted maximal effect.

Structure (SMILES)	Potency [1]	Potency [2]	Potency [3]	Potency [4]	Potency [5]	Potency [6]	Potency [7]	viability [8] [%]	Potency [9]	Potency [10]	Potency [11]	Potency [12]	Potency [13]	Potency [14]	Potency [15]	Potency [16]	Potency [17]	Potency [18]	Potency [8]	Potency [19]
Fc1ccc(C(c2ccc(F)cc2)N2CCN(CC=Cc3ccccc3)CC2)cc1	16.6 µM (active)	inactive	inactive	inactive	13.2 µM (active)	14.8 µM (active)	inactive	107	inactive	7.43 µM (active)	9.35 µM (active)	8.33 µM (active)	inactive	5.26 µM (active)	5.9 µM (active)	16.6 µM (active)	inactive			
CCCCC(C=O)NC(=O)C(CC(C)C)NC(=O)OCc1ccccc1 (stereo not given)	20.9 µM (active)	23.5 µM (active)	inactive							inactive	inactive	inactive			inactive		14.8 µM (active)	23.5 µM (active)		
C[C@@H](O[C@H]1OCCN(Cc2n[nH]c(=O)[nH]2)[C@@H]1c1ccc(F)cc1)c1cc(C(F)(F)F)cc(C(F)(F)F)c1	23.5 µM (active)		4.69 µM (active)	20.9 µM (active)		23.5 µM (active)	23.5 µM (active)			16.6 µM (active)			33.2 µM (active)	20.9 µM (active)	20.9 µM (active)	23.5 µM (active)			23.5 µM (active)	
CC[C@H](C)C(=O)O[C@H]1C[C@H](O)C=C2C=C[C@H](C)[C@H](CC[C@@H](O)C[C@@H](O)CC(=O)O)[C@H]21	inactive	inactive	inactive	inactive	inactive	inactive	inactive		inactive		inactive		inactive	inactive	inactive	inactive	inactive			
CNC(=O)c1ccc2c(C(=Nc3cccc(CN(C)C)c3)c3ccccc3)c(O)[nH]c2c1	inactive	4.18 µM (active)	4.18 µM (active)		5.9 µM (active)		18.7 µM (active)			16.6 µM (active)	14.8 µM (active)	16.6 µM (active)	16.6 µM (active)	18.7 µM (active)	16.6 µM (active)	13.2 µM (active)	inactive			
COc1ccc(-c2cc3nccn3c(Nc3ncccc3C(N)=O)n2)cc1OC	3.32 µM (active)	5.9 µM (active)			0.148 µM (active)	3.32 µM (active)	2.09 µM (active)		16.6 µM (active)	1.18 µM (active)	1.05 µM (active)	0.935 µM (active)	1.18 µM (active)	0.59 µM (active)	0.264 µM (active)	inactive	8.33 µM (active)	6.62 µM (active)		4.69 µM (active)

From PubChem BioAssay (NCATS)
